# Test results reported in PubChem BioAssay (NCATS).
# Inconclusive results are not listed. A call without a number means that no potency is given here. Activity calls are given as the source filed them. The call rests on the fitted dose curve; in most records, active means well fitted curve in the direction sought with a large enough effect; inconclusive means small, poorly fitted or top-dose-only effect, or another doubt; inactive means no such curve, though single readings can be large; an effect the other way counts as inactive or inconclusive. Where a SMILES comes first, the peptide text is derived from it. [ ]: non-standard residue; d: D form. pGlu = O=C1CC[C@@H](C(=O)O)N1
# Test system: not listed separately
# Assay: Primary qHTS for inhibitors of nuclear receptor binding SET domain protein 2 (NSD2) in an RCH-ACV wild type WT cells (2C) (AID 1645877); further: nearly all actives have a fitted effect of over 70% in size; further: potency means the concentration at half of the fitted maximal effect
# Details: RCH-ACV (leukaemia line) NSD2 WT (2C) viability, CellTiter-Glo, 72 h; series mostly up to 44.9 µM
row,SMILES,Potency
1,CCCCC/C=C\C/C=C\CCCCCCCC(=O)NC(C)c1ccccc1 (stereo unspecified),16.8 µM (active)
2,CN1CCCN(C(c2ccccc2)c2ccc(Cl)cc2)CC1 (stereo unspecified),16.8 µM (active)
3,CCN(CC)CC(=O)OCC(=O)[C@@]1(O)CC[C@H]2[C@@H]3CCC4=CC(=O)CC[C@]4(C)[C@H]3[C@@H](O)C[C@@]21C,0.0944 µM (active)
4,CCCC(=O)O[C@]1(C(=O)CCl)[C@@H](C)C[C@H]2[C@@H]3CCC4=CC(=O)C=C[C@]4(C)[C@@]3(F)C(=O)C[C@@]21C,0.0007 µM (active)
5,C[N+]1(CC2COC(c3ccccc3)(c3ccccc3)O2)CCCCC1 (stereo unspecified),2.59 µM (active)
6,CCNC(=O)[C@@H]1CCCN1C(=O)[C@H](CCCN=C(N)N)NC(=O)[C@H](CC(C)C)NC(=O)CNC(=O)[C@H](Cc1ccc(O)cc1)NC(=O)[C@H](CO)NC(=O)[C@H](Cc1c[nH]c2ccccc12)NC(=O)[C@H](Cc1cnc[nH]1)NC(=O)[C@@H]1CCC(=O)N1 ([pGlu]HWSYGLRP-NHEt),inactive
7,CC(C)=CCC/C(C)=C/CC/C(C)=C/C(=O)OCC(=O)[C@@]1(O)CC[C@H]2[C@@H]3CCC4=CC(=O)C=C[C@]4(C)[C@H]3[C@@H](O)C[C@@]21C,4.73 µM (active)

# Test system: not listed separately
# Assay: NCATS anti-infectives library activity on HEK293 viability as a counter-qHTS vs the C. elegans viability qHTS (AID 1745854)
# Details: HEK293 viability counter-screen; series mostly up to 41.8 µM
# Summary of the method: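 CellTiter-Glo luminescence, read on a CCD imager, scored viability of HEK293 cells after 24 hr compound exposure at 37C. Library tested in several concentrations, 1:5 steps, up to 41.7 uM; digitonin served as control.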
row,SMILES,Potency
1,Cc1cc(CCCOc2c(C)cc(-c3noc(C(F)(F)F)n3)cc2C)on1,inactive
2,Clc1ccc2c(c1)N=C(N1CCNCC1)c1ccccc1N2,inactive
3,C[C@@H](O[C@H]1OCCN(Cc2n[nH]c(=O)[nH]2)[C@H]1c1ccc(F)cc1)c1cc(C(F)(F)F)cc(C(F)(F)F)c1,inactive
4,CC[C@@H]([C@H](C)O)n1ncn(-c2ccc(N3CCN(c4ccc(OC[C@@H]5CO[C@@](Cn6cncn6)(c6ccc(F)cc6F)C5)cc4)CC3)cc2)c1=O,inactive

# Target: Metallo-beta-lactamase type 2 (Klebsiella pneumoniae) (UniProt C7C422)
# Assay: qHTS to identify inhibitors of the New Delhi Metallo-beta-lactamase (NDM): assay validation screen against the NCATS LOPAC Collection (AID 1794843)
# Details: NDM-1 enzyme, nitrocefin hydrolysis, absorbance 485 nm; series mostly up to 38.4 µM
# Summary of the method: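 Absorbance at 485 nm from nitrocefin turnover (50 uM solution added), read at plateau, gives the read-out. Compounds in DMSO were incubated first with 2 nM final NDM-1 in pH 7.0 HEPES buffer containing 1 uM ZnSO4 and 0.01% Tween20.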
# Chain of Metallo-beta-lactamase type 2 (Klebsiella pneumoniae) (C7C422 whole entry, looked up): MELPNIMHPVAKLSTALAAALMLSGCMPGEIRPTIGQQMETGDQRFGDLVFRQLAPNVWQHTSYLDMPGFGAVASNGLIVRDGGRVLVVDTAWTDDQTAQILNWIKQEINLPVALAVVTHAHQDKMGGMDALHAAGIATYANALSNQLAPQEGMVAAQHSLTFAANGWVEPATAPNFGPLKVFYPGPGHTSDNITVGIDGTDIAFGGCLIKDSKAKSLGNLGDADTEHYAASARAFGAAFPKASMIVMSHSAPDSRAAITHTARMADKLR
row,SMILES,outcome
1,COC(=O)C1=CO[C@@H](O)[C@@H]2C(CO)=CC[C@H]12,inactive
2,NC(N)=NCCCCN=C(N)N,inactive
3,C[N+](C)(C)CCO,inactive
4,Cn1cnc2c(NCc3ccccc3)nc(NCCO)nc21,inactive
5,Clc1ccc2c(c1)N=C(N1CCNCC1)c1ccccc1N2,inactive
6,CCN(CC)CCNC(=O)c1ccc(NS(C)(=O)=O)cc1,inactive
7,COc1cccc2c1[C@@H]1CN(CCCCn3c(=O)[nH]c4c(sc5ncc(-c6ccccc6)nc54)c3=O)C[C@@H]1CO2,inactive
8,Nc1ncnc2n[nH]c(Nc3ccc(F)cc3)c12,inactive
9,O=C1NC(=O)/C(=C/c2ccc3c(c2)OC(F)(F)O3)S1,inactive
10,Cc1nn(-c2ccccc2)c(C)c1/C=N/N1CCN(Cc2ccccc2)CC1,inactive
